Test results: publication PMC4336329 (PLoS ONE, 2015)
In all, about 310,000 compounds went through this assay and about 14,000 (4.5%) showed an effect of 50% or more. The effect is printed as a negative number. What follows is part of a selection rich in strong results, with near analogues and random picks from the rest.

The compounds below were run against human ether-à-go-go-related gene (hERG) potassium channel (human, UniProt Q12809) (assay: primary screen, population patch clamp on CHO cells stably expressing hERG; higher = less effect of the substance).
human ether-à-go-go-related gene (hERG) potassium channel, sequence (Q12809 whole entry, looked up): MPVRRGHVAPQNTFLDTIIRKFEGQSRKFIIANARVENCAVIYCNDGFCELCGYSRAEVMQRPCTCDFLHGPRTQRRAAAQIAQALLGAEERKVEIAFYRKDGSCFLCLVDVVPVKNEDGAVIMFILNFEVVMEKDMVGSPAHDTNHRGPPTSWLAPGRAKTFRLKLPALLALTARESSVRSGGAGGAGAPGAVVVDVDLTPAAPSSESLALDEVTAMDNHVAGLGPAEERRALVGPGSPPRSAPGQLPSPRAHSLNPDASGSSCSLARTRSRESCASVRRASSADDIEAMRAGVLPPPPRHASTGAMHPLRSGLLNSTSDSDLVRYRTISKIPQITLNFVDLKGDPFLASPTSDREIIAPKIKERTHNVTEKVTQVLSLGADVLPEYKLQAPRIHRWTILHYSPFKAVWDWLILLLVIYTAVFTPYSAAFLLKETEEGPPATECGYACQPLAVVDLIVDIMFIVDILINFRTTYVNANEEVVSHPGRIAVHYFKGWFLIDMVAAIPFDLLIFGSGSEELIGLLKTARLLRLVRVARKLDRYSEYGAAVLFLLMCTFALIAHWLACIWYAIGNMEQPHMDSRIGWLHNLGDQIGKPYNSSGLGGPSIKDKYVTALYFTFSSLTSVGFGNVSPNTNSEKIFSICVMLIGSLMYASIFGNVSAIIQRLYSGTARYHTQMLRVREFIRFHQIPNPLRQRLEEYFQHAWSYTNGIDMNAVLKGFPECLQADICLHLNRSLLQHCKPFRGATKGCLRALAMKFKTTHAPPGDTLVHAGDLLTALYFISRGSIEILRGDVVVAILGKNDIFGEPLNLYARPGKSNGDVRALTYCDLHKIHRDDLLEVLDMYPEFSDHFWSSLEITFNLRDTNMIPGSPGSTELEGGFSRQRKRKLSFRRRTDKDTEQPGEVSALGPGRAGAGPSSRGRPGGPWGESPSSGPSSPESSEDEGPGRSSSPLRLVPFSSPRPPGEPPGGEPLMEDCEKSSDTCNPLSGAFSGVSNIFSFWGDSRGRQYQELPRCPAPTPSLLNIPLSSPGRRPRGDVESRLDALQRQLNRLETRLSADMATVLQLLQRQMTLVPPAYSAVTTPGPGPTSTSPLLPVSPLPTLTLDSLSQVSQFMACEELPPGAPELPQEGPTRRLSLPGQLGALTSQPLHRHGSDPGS
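Also: peak tail current of the secondary pulse compared with the same well before compound.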

Row | Structure (SMILES) | hERG current change (%, negative = inhibition) at 10uM [%]
1 | CCc1cc2c(CN3CCN(CCO)CC3)cc(=O)oc2cc1O | 15.6
2 | CCN(CC)CCN(C(=O)c1cccc([N+](=O)[O-])c1)c1nc2ccc(OC)cc2s1.Cl | -39.1
3 | COc1ccc(NC(=S)N2CCN(Cc3ccccc3)CC2)c(OC)c1 | -5.79
4 | Cc1ccccc1OCCC(=O)OCC(=O)c1c(N)n(CC(C)C)c(=O)n(C)c1=O | -75.2
5 | COc1cccc(CNS(=O)(=O)c2ccc(S(=O)(=O)N3CCCC3)cc2)c1 | 7.51
6 | CCOC(=O)N1CCN(CC(=O)N2c3ccccc3CC2C)CC1.O=C(O)C(=O)O (centres unmarked) | 10.4
7 | O=C(COC(=O)Cc1cccs1)Nc1cccc(S(=O)(=O)N2CCOCC2)c1 | 0.0981
8 | CC(C)OC(=O)CCC1(C(=O)O)CCC(=O)NC1 (centres unmarked) | 7.55
9 | C=CCNC(=O)c1c(Cl)cnn1-c1ccc(C)cc1 | -4.22
10 | Cc1ccc(Cl)cc1N1CCN(C(=O)c2ccc(CS(=O)Cc3ccc(Cl)cc3)o2)CC1 (centres unmarked) | 13.9
11 | C=CCN1C(=O)c2ccc(C(=O)N(C)CC(=O)Nc3c(C)cccc3C)cc2C1=O | 15.4
12 | Fc1ccc(CN2CCCCCCC2)cc1F | -24
13 | Cc1ccc(CN(C(=O)COc2ccc(C)c(C)c2)C2CCS(=O)(=O)C2)o1 (centres unmarked) | -53.6
14 | Cc1cccc(C(=O)N[C@H](C(=O)Nc2nc3ccccc3[nH]2)C(C)C)c1 | 3.32
15 | C[C@]12CCC(=O)C=C1CC[C@@H]1[C@@H]2CC[C@@]2(C)[C@H]1CC[C@]2(O)C(=O)CO | 9.17
16 | CNC(=O)c1sc(-c2cccnc2)nc1C | -34.7
17 | CCCOc1ccc(NC(=O)CC2C(=O)N(CC)C(=S)N2CCNC(C)=O)cc1 (centres unmarked) | -11.5
18 | O=C(Cn1c(=O)n(Cc2ccco2)c(=O)c2c3c(sc21)CCCC3)Nc1ccccc1 | 18
19 | COc1ccc2[nH]c(=O)c(CN(C(=O)C(C)C)c3ccccc3OC)cc2c1 | -2.54
20 | Cc1ccccc1-n1nnnc1SC(C)C(=O)Nc1ccc(N2CCN(C)CC2)cc1 (centres unmarked) | -25.4
21 | S=C(Nc1ccc(Cl)cc1Cl)N1CCOCC1 | 11.1
22 | [Cl-].[NH3+]CCCn1c(C(=O)c2ccc(Cl)cc2)c2ccc(C(F)(F)F)cc2[n+]1[O-] | -79.2
23 | O=C(c1cccc(Cl)c1)N1CCC(c2nc3ccccc3[nH]2)CC1 | -38.2
24 | COc1ccccc1NC(=O)Nc1ncccc1C | -1.09

Row | Structure (SMILES) | hERG current change (%, negative = inhibition) at 10uM [%]
25 | CNCC(=O)N1CCN(c2ncc(C(F)(F)F)cc2Cl)CC1.Cl | -22.3
26 | CCN(CC)S(=O)(=O)c1ccc(O)c(NC(=O)c2cc(-c3cc(OC)c(OC)c(OC)c3)nc3ccccc23)c1 | -59.2
27 | O=C(NCc1ccco1)C(=O)c1cn(CC(=O)N2CCCCC2)c2ccccc12 | 19.3
28 | Cc1cccc(CCN2C(Nc3ccccc3)=NC[C@@H]2C)c1 | -23
29 | CC(=O)c1cccc(NC(=O)CN2CCN(Cc3ccccc3)CC2)c1.Cl | -10.9
30 | OC1C2(Cc3ccccc3)CN3CCN(C2)CC1(Cc1ccccc1)C3 (centres unmarked) | -1.47
31 | COC(=O)C1Cc2c([nH]c3ccccc23)C2(CCN(Cc3ccccc3)CC2)N1 (centres unmarked) | -68.2
32 | O=C(CCCc1nc(-c2ccc(Cl)cc2)no1)NC1CCCC1 | -1.19
33 | CCOc1ccc(CCNC(=O)CCC(=O)N2CCOc3ccccc32)cc1OCC | -7.82
34 | Nc1ncc(Br)cc1S(=O)(=O)NCCC(=O)N1CCN(c2ncccn2)CC1 | -25.6
35 | Cc1ccc(C)c(CN2CCC(CNC(=O)Nc3ccc(Br)cc3F)CC2)c1 | -73.4
36 | CN(C)CCNC(C(=O)Nc1cccc(S(=O)(=O)N2CCOCC2)c1)c1ccccc1 (centres unmarked) | -70.3
37 | O=C(Nc1ccncc1)c1cccc(S(=O)(=O)N2CCOCC2)c1 | -58.4
38 | COc1ccc(NC(=S)Nc2ccccn2)cc1 | 13.5
39 | CCn1c(=O)[nH]c(=O)c2c(N)c(C(=O)c3ccccc3OC)sc21 | -15.2
40 | CC(C)(C)c1ccc(C(=O)N2CCN(Cc3ccccc3)CC2)cc1 | -3.08
41 | COc1ccccc1Oc1ccc2c(c1)C(=O)N(c1ccccc1)C2=O | -3.59
42 | COC(=O)Nc1ccc(S(=O)(=O)N2CCC(Cc3ccccc3)CC2)cc1 | 1.4
43 | O=C(c1ccco1)N1CCN(C(=O)C2CCCN(S(=O)(=O)Cc3ccccc3)C2)CC1 (centres unmarked) | -35.4
44 | COc1cc(/C=C/C(=O)OCC(=O)Nc2sc3c(c2C#N)CCC(C)C3)ccc1OCC#N (centres unmarked) | 12.1
45 | CCOC(=O)C1=C(C)N=C2SC(C)C(=O)N2C1c1cccc(F)c1 (centres unmarked) | -3.16
46 | COc1ccc(COCC(O)CN2CCC(CN3C(=O)c4cccc5cccc(c45)C3=O)CC2)cc1OC.Cl (centres unmarked) | -71.5
47 | Cc1ccc(S(=O)(=O)NCCC(c2ccc(F)cc2)c2ccco2)cc1 (centres unmarked) | 10.8
